Measured values as given in PubChem BioAssay (EPA / NIEHS).
Results filed as inconclusive are left out. Calls of active or inactive are those of the source. How the source made its calls: active means hit-call score of the fitted dose curve at least 0.9, where 1 is the maximum; inconclusive means response in the unintended direction; inactive means score below 0.9.

Each molecule was assayed against Nuclear receptor subfamily 1 group I member 2 (Homo sapiens) (UniProt O75469) (assay: ATG_PXR_TRANS: Attagene TRANS-FACTORIAL HepG2 Assay for human Pregnane X Receptor (PXR) (AID 2283008)).
Procedure, shortened: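 HepG2 transfected (FuGene 6) with GAL4-UAS reporter units + PXR-Gal4 chimera; dosed 24 h. Total RNA → oligo(dT) RT → PCR → 6-FAM primer extension → HpaI cut → CE. Gain-of-signal vs DMSO.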

Sequence of Nuclear receptor subfamily 1 group I member 2 (Homo sapiens) (O75469 whole entry, looked up, the tested form may be a part): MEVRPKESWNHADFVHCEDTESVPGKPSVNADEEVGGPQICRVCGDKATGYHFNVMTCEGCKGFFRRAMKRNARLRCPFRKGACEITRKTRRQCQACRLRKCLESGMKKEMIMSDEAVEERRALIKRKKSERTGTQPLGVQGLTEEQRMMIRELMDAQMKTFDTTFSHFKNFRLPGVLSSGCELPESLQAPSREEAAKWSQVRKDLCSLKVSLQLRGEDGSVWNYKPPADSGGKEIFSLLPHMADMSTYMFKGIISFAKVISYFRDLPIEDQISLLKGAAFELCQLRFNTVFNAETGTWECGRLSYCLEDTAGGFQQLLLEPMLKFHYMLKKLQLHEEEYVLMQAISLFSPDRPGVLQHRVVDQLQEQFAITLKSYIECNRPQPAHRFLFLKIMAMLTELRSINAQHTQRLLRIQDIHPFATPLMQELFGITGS

Row | Structure (SMILES) | outcome | AC50
1 | CC(=O)NS(=O)(=O)c1ccc(N)cc1 | inactive | –
2 | CCCCCCCCCCOC(C)=O | inactive | –
3 | Cc1cc(O)c(Cl)c(C)c1Cl | – | 26.4 µM (active)
4 | CCCCOCCOC(=O)COc1nc(Cl)c(Cl)cc1Cl | inactive | –
5 | C=C(C)C(=O)OCCO | inactive | –
6 | FC(F)(F)C(=NOCC1OCCO1)c1ccc(Cl)cc1 | inactive | –
7 | OC1OCCOC1O (configuration not stated) | inactive | –
8 | CC(C)c1ccc(C#N)cc1 | inactive | –
9 | CC1=Nc2ccc3ccccc3c2C1(C)C | – | 2.65 µM (active)
10 | COC(=O)c1ccc2cc(C(=O)OC)ccc2c1 | inactive | –
11 | COc1ccc([C@@H]2CC(=O)c3c(O)cc(O[C@@H]4O[C@H](CO[C@@H]5O[C@@H](C)[C@H](O)[C@@H](O)[C@H]5O)[C@@H](O)[C@H](O)[C@H]4O)cc3O2)cc1OC | inactive | –
12 | O=C(O)CCCCCCCCCC(=O)O | inactive | –
13 | CC1=NN(c2cc(S(=O)(=O)O)ccc2Cl)C(=O)C1N=Nc1ccccc1 (configuration not stated) | inactive | –
14 | CC(C)(C)C(=O)C=Cc1ccc(Cl)cc1 | – | 26.2 µM (active)
15 | CC(C)(Oc1ccc(C2CC2(Cl)Cl)cc1)C(=O)O (configuration not stated) | inactive | –
16 | Cc1ccc2oc(=O)ccc2c1 | inactive | –
17 | Cc1cc(C)c(C(=O)O)c(C)c1 | inactive | –
18 | COc1c2ccoc2cc2oc(=O)ccc12 | – | 36.6 µM (active)
19 | CCOC(=O)c1ccc(N(C)C)cc1 | – | 27.5 µM (active)
20 | Cc1ccc(N/N=c2\c(=O)cc/c(=N/Nc3ccc(S(=O)(=O)O)cc3)c2=O)c(C)c1 | inactive | –
21 | CCCCCCC1(C)CCC(=O)O1 (configuration not stated) | – | 33.2 µM (active)
22 | OCCN(CCO)c1ccccc1 | inactive | –
23 | CCC(CO)CO | inactive | –
24 | Cc1cccc(C(=O)O)c1 | inactive | –
25 | C=CC(=O)OCCC(=O)O | inactive | –
26 | COc1cc(NC(=O)CC(C)=O)c(OC)cc1Cl | inactive | –

These molecules were tested against human Retinoic Acid Receptor gamma (RARg), RARG (gene 5916) (UniProt P13631) (assay: ATG_RARg_TRANS: Attagene TRANS-FACTORIAL HepG2 Assay for human Retinoic Acid Receptor gamma (RARg) (AID 2283009)).
Procedure, shortened: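 TRANS format measured activity of exogenous NR-GAL4 fusion (RARg) in transfected HepG2 liver cells after 24 h dosing. Induced reporter RNA was detected by RT-PCR/capillary electrophoresis fluorescence, analysed in the positive direction against DMSO.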

Sequence of human Retinoic Acid Receptor gamma (RARg), RARG (gene 5916) (P13631 whole entry, looked up, the tested form may be a part): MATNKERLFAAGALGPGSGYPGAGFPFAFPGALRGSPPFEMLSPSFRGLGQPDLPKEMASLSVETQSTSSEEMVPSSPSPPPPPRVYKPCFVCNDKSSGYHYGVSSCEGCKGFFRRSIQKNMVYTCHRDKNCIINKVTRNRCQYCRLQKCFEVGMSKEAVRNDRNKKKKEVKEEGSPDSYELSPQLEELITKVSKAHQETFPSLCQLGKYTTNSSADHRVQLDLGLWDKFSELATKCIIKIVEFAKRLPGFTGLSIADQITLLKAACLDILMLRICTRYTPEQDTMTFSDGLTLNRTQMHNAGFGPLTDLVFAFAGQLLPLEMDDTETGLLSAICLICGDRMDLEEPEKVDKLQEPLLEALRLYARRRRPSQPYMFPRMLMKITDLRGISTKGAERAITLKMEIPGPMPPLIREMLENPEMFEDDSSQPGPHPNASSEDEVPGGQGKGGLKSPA

Row | Structure (SMILES) | outcome
27 | C=C(C)C(=O)OCCO | inactive
28 | CC1=Nc2ccc3ccccc3c2C1(C)C | inactive
29 | COC(=O)c1ccc2cc(C(=O)OC)ccc2c1 | inactive
30 | CC1=NN(c2cc(S(=O)(=O)O)ccc2Cl)C(=O)C1N=Nc1ccccc1 (configuration not stated) | inactive
31 | CC(C)(Oc1ccc(C2CC2(Cl)Cl)cc1)C(=O)O (configuration not stated) | inactive
32 | COc1cc(NC(=O)CC(C)=O)c(OC)cc1Cl | inactive

The molecules below were run against human RAR-related Orphan Receptor beta (RORb), RORB (gene 6096) (UniProt Q92753) (assay: ATG_RORb_TRANS: Attagene TRANS-FACTORIAL HepG2 Assay for human RAR-related Orphan Receptor beta (RORb) (AID 2283010)).
Procedure, shortened: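 Transfect HepG2 with multiple GAL4-UAS reporter transcription units; dose chemicals for 24 h; isolate RNA, reverse-transcribe and PCR-amplify reporter sequences; label, digest and resolve fragments by capillary electrophoresis; fit increases relative to DMSO.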

Sequence of human RAR-related Orphan Receptor beta (RORb), RORB (gene 6096) (Q92753 whole entry, looked up, the tested form may be a part): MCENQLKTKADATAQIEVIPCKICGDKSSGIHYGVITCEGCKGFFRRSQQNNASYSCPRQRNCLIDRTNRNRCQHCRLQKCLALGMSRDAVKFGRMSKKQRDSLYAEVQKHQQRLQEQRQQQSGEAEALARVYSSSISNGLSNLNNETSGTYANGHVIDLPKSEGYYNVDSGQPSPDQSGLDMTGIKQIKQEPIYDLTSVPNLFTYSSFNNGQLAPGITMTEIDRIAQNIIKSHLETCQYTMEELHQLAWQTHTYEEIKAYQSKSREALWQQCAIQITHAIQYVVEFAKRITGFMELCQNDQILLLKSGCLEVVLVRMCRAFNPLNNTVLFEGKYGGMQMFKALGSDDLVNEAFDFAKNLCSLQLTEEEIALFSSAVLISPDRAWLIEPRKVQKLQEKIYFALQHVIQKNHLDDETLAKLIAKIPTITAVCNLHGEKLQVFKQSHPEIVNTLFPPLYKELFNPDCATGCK

Row | Structure (SMILES) | outcome
33 | CCCCCCCCCCOC(C)=O | inactive
34 | C=C(C)C(=O)OCCO | inactive
35 | FC(F)(F)C(=NOCC1OCCO1)c1ccc(Cl)cc1 | inactive
36 | Cc1ccc(C(C)(C)C)cc1 | inactive
37 | OC1OCCOC1O (configuration not stated) | inactive
38 | CC(C)c1ccc(C#N)cc1 | inactive
39 | O=C1C=CC(=O)O1 | inactive
40 | COC(=O)c1ccc2cc(C(=O)OC)ccc2c1 | inactive
41 | O=C1CCCC(=O)O1 | inactive
42 | O=C(O)CCCCCCCCCC(=O)O | inactive
43 | CC1=NN(c2cc(S(=O)(=O)O)ccc2Cl)C(=O)C1N=Nc1ccccc1 (configuration not stated) | inactive
44 | COC(F)(F)C(F)(C(F)(F)F)C(F)(F)F | inactive
45 | Clc1nc2ccccc2s1 | inactive
46 | Cc1ccc2oc(=O)ccc2c1 | inactive
47 | Cc1cc(C)c(C(=O)O)c(C)c1 | inactive
48 | Cc1ccc(N/N=c2\c(=O)cc/c(=N/Nc3ccc(S(=O)(=O)O)cc3)c2=O)c(C)c1 | inactive
49 | CCC(CO)CO | inactive
50 | CC(=O)Oc1ccc(C)cc1 | inactive
51 | COc1cc(NC(=O)CC(C)=O)c(OC)cc1Cl | inactive

The molecules below were run against human RAR-related Orphan Receptor gamma (RORg), RORC (gene 6097) (UniProt P51449) (assay: ATG_RORg_TRANS: Attagene TRANS-FACTORIAL HepG2 Assay for human RAR-related Orphan Receptor gamma (RORg) (AID 2283011);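 on AC50: potency for induction of reporter transcripts above DMSO so activators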).
Procedure, shortened: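 Reporter transcripts from a transfected RORg-GAL4 chimera in HepG2 cells were quantified 24 h after dosing by RT-PCR, 6-FAM labelling, HpaI digestion and capillary electrophoresis; increases over DMSO baseline were fitted.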

Sequence of human RAR-related Orphan Receptor gamma (RORg), RORC (gene 6097) (P51449 whole entry, looked up, the tested form may be a part): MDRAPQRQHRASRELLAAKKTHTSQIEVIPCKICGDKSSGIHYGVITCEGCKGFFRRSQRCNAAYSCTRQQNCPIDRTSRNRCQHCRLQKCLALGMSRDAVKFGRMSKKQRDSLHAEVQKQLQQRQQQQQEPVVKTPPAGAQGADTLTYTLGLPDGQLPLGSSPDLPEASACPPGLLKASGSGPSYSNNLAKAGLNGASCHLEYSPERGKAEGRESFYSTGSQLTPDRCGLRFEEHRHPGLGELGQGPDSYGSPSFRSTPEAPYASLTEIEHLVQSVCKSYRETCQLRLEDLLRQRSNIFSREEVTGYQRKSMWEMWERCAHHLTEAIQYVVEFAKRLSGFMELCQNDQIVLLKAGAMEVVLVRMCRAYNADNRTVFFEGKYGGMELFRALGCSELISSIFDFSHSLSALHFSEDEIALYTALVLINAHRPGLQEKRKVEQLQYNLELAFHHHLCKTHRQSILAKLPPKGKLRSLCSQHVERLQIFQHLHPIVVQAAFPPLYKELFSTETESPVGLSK

Row | Structure (SMILES) | outcome | AC50
52 | CC(=O)NS(=O)(=O)c1ccc(N)cc1 | inactive | –
53 | CCCCCCCCCCOC(C)=O | inactive | –
54 | NC(=O)NNC(N)=O | inactive | –
55 | C=C(C)C(=O)OCCO | inactive | –
56 | Cc1ccc(C(C)(C)C)cc1 | inactive | –
57 | CC(C)c1ccc(C#N)cc1 | inactive | –
58 | O=S(=O)(O)c1ccccc1C=Cc1ccc(-c2ccc(C=Cc3ccccc3S(=O)(=O)O)cc2)cc1 | inactive | –
59 | O=C1C=CC(=O)O1 | inactive | –
60 | COc1ccc([C@@H]2CC(=O)c3c(O)cc(O[C@@H]4O[C@H](CO[C@@H]5O[C@@H](C)[C@H](O)[C@@H](O)[C@H]5O)[C@@H](O)[C@H](O)[C@H]4O)cc3O2)cc1OC | inactive | –
61 | O=C1CCCC(=O)O1 | inactive | –
62 | CC1=NN(c2cc(S(=O)(=O)O)ccc2Cl)C(=O)C1N=Nc1ccccc1 (configuration not stated) | inactive | –
63 | CC(C)=CC1CC(C)CCO1 (configuration not stated) | inactive | –
64 | CC(C)(C)C(=O)C=Cc1ccc(Cl)cc1 | – | 24.4 µM (active)
65 | Clc1nc2ccccc2s1 | inactive | –
66 | Cc1cc(C)c(C(=O)O)c(C)c1 | inactive | –
67 | COc1c2ccoc2cc2oc(=O)ccc12 | inactive | –
68 | CCOC(=O)c1ccc(N(C)C)cc1 | inactive | –
69 | Cc1ccc(N/N=c2\c(=O)cc/c(=N/Nc3ccc(S(=O)(=O)O)cc3)c2=O)c(C)c1 | inactive | –
70 | CCCCCCC1(C)CCC(=O)O1 (configuration not stated) | inactive | –
71 | NC(CO)(CO)CO | inactive | –
72 | CCC(CO)CO | inactive | –
73 | CC(=O)Oc1ccc(C)cc1 | inactive | –
74 | Cc1cccc(C(=O)O)c1 | inactive | –
75 | C=CC(=O)OCCC(=O)O | inactive | –
76 | O=C1OC(=O)c2cc(Oc3ccc4c(c3)C(=O)OC4=O)ccc21 | inactive | –

Each molecule was assayed against Retinoic acid receptor RXR-alpha (Homo sapiens) (UniProt P19793) (assay: ATG_RXRa_TRANS: Attagene TRANS-FACTORIAL HepG2 Assay for human Retinoid X Receptor alpha (RXRa) (AID 2283012)).
Procedure, shortened: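 Measures exogenous chimeric NR-GAL4 activity in transfected HepG2 liver cells after 24 h of dosing. Induced reporter mRNA was detected by RT-PCR with capillary electrophoresis, and gain of signal was analysed against DMSO.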

Sequence of Retinoic acid receptor RXR-alpha (Homo sapiens) (P19793 whole entry, looked up, the tested form may be a part): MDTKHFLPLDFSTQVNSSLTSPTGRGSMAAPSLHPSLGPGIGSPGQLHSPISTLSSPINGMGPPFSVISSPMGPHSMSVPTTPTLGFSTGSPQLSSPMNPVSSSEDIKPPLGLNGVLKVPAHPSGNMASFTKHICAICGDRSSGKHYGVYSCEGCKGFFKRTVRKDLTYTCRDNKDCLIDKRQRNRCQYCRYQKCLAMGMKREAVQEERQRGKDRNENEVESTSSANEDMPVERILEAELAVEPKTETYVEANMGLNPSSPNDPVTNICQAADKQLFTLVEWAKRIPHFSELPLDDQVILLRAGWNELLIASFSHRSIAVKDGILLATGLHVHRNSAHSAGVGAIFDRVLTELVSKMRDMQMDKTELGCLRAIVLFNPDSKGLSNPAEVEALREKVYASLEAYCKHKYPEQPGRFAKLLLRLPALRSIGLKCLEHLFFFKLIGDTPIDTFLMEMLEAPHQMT

Row | Structure (SMILES) | outcome
77 | CC(=O)NS(=O)(=O)c1ccc(N)cc1 | inactive
78 | CCCCCCCCCCOC(C)=O | inactive
79 | NC(=O)NNC(N)=O | inactive
80 | O=[N+]([O-])C1(Br)COCOC1 | inactive
81 | FC(F)(F)C(=NOCC1OCCO1)c1ccc(Cl)cc1 | inactive
82 | Cc1ccc(C(C)(C)C)cc1 | inactive
83 | CC(C)c1ccc(C#N)cc1 | inactive
84 | CC1=Nc2ccc3ccccc3c2C1(C)C | inactive
85 | COC(=O)c1ccc2cc(C(=O)OC)ccc2c1 | inactive
86 | COc1ccc([C@@H]2CC(=O)c3c(O)cc(O[C@@H]4O[C@H](CO[C@@H]5O[C@@H](C)[C@H](O)[C@@H](O)[C@H]5O)[C@@H](O)[C@H](O)[C@H]4O)cc3O2)cc1OC | inactive
87 | O=C(O)CCCCCCCCCC(=O)O | inactive
88 | CC1=NN(c2cc(S(=O)(=O)O)ccc2Cl)C(=O)C1N=Nc1ccccc1 (configuration not stated) | inactive
89 | CC(C)=CC1CC(C)CCO1 (configuration not stated) | inactive
90 | COC(F)(F)C(F)(C(F)(F)F)C(F)(F)F | inactive
91 | CC(C)(C)C(=O)C=Cc1ccc(Cl)cc1 | inactive
92 | CC(C)(Oc1ccc(C2CC2(Cl)Cl)cc1)C(=O)O (configuration not stated) | inactive
93 | Clc1nc2ccccc2s1 | inactive
94 | Cc1ccc2oc(=O)ccc2c1 | inactive
95 | COc1c2ccoc2cc2oc(=O)ccc12 | inactive
96 | Cc1ccc(N/N=c2\c(=O)cc/c(=N/Nc3ccc(S(=O)(=O)O)cc3)c2=O)c(C)c1 | inactive
97 | OCCN(CCO)c1ccccc1 | inactive
98 | CCC(CO)CO | inactive
99 | CC(=O)Oc1ccc(C)cc1 | inactive
100 | Cc1cccc(C(=O)O)c1 | inactive
101 | O=C1OC(=O)c2cc(Oc3ccc4c(c3)C(=O)OC4=O)ccc21 | inactive
102 | COc1cc(NC(=O)CC(C)=O)c(OC)cc1Cl | inactive
